Experimental data from PubChem BioAssay (NCATS).
Inconclusive results are not listed. Unmarked numbers belong to inactive results. Activity calls are given as the source filed them. Calls come from the whole dose curve; as a rule, active = well fitted cell-killing curve with a large enough effect; inconclusive = small, poorly fitted or top-dose-only effect, or effect the other way; inactive = no such curve, though single readings can be large or run the other way.

Assay: Quantitative High-Throughput drug screen in 47 multiple myeloma cell lines against the NCATS MIPE library collection: PCM6_Riken cell viability assay (AID 1919870); note: nearly all actives have a fitted effect of over 30% in size
Settings: CellTiter-Glo ATP, 48 h; series mostly up to 45.8 µM
From the text: PI: Beverly A. Mock Ph.D.
Laboratory of Cancer Biology and Genetics,
Center for Cancer Research, National Cancer Institute,
National Institute of Health, Bethesda, Maryland
Drug resistance and disease progression are common in multiple myeloma (MM) patients, underscoring the need for new therapeutic combinations. […] We hypothesized that effective combinations would reduce MYC expression and enhance p16 activity. […] These preclinical data identify potentially useful drug combinations for evaluation in drug-resistant MM and reveal potential mechanisms of combined drug sensitivity.
Described herein is the primary MIPE qHTS used to cherrypick compounds. Validated compounds were then further tested for potential synergistic activiy.
[1] Peat TJ, Gaikwad SM, Dubois W, Gyabaah-Kessie N, Zhang S, Gorjifard S, Phyo Z, Andres M, Hughitt VK, Simpson RM, Miller MA, Girvin AT, Taylor A, Williams D, D'Antonio N, Zhang Y, Rajagopalan A, Flietner E, Wilson K, Zhang X, Shinn P, Klumpp-Thomas C, McKnight C, Itkin Z, Chen L, Kazandijian D, Zhang J, Michalowski AM, Simmons JK, Keats J, Thomas CJ, Mock BA. Drug combinations identified by high-throughput screening promote cell cycle transition and upregulate Smad pathways in myeloma. Cancer Lett. 2023 Aug 1;568:216284. doi: 10.1016/j.canlet.2023.216284. Epub 2023 Jun 24. PMID: 37356470; PMCID: PMC10408729.
SEQUENCE No. (e.g., 1, 2, 3, etc.); […] (e.g., Cells, Incubation, Reagent, etc.); VALUE and DESCRIPTION.
1; Cells; 5 uL; white, solid bottom 1536-well Greiner assay plate.
2; Compounds; 23 nL; Kalypsis pin tool (Wako USA) equipped with a 1536-well pin head to transfer to the assay plates.
3; Incubation; 48 hours; 37C incubation.
4; Reagent;5uL; CellTiter Glo (Promega).
5; Detector; 425V; Luminescence; Viewlux PerkinElmer.
NOTES (numbers refer to Sequence numbers above)
1. The cell-based screening methods employed in this study were like those previously published. Briefly, the corresponding myeloma cell lines were screened in 1,536-well plates with 500 cells, 5-uL per well for inhibition of cell viability (assessed by measuring ATP levels with CellTiterGlo).
2. NCATS MIPE 4.0 library of approved and investigational drugs were added using the Kalypsis pin tool. Wells treated with DMSO only for 100% viability and media only for 0% viability were used as controls.
3. The assay plates were covered and incubated for 48 hours in a 37C, 5% CO2 incubator with controlled humidity.
4. After 48 hours, CellTilter-GloTM luminescent substrate mix (Promega) reagent was added to the assay plate and plates we incubated for 5 min at room temperature.
5. Signal was measured as median relative luminescence units on a ViewLux (PerkinElmer) multiplate reader.
[1] Heske CM, Davis MI, Baumgart JT, Wilson K, Gormally MV, Chen L, Zhang X, Ceribelli M, Duveau DY, Guha R, Ferrer M, Arnaldez FI, Ji J, Tran HL, Zhang Y, Mendoza A, Helman LJ, Thomas CJ. Matrix Screen Identifies Synergistic Combination of PARP Inhibitors and Nicotinamide Phosphoribosyltransferase (NAMPT) Inhibitors in Ewing Sarcoma. Clin Cancer Res. 2017 Dec 1;23(23):7301-7311. doi: 10.1158/1078-0432.CCR-17-1121. Epub 2017 Sep 12. PMID: 28899971; PMCID: PMC6636827.
Potency is the fitted concentration of half-maximal effect.

Structure (SMILES)	viability (% of control)	Potency
CC(C)(C)[C@H](NC(=O)c1ccc(N)c(Cl)c1)C(=O)N1CCC[C@@H]1C(=O)N[C@H](C#N)CC(=O)O	122% [at 3.51 µM]	
CCOc1cc2c(c(F)c1OCC)C(=N)N(CC(=O)c1cc(N3CCOCC3)c(OC)c(C(C)(C)C)c1)C2		7.43 µM (active)
C=CC1=C(C(=O)O)N2C(=O)[C@@H](NC(=O)C(=NO)c3csc(N)n3)[C@H]2SC1		11.8 µM (active)
COc1ccc(S(=O)(=O)Nc2cccnc2Nc2ccc(O)cc2)cc1		0.235 µM (active)
CN1CCCN(C(=O)c2cccc(-c3ccc(C=C4C(=O)Nc5ccc(Cl)cc54)o3)c2)CC1		9.35 µM (active)
C[C@H](NCc1ccc(OCc2cccc(F)c2)cc1)C(N)=O		2.09 µM (active)
C[C@]12CCC(=O)C=C1[C@@H]1CC1[C@H]1[C@H]3[C@@H]4C[C@H]4[C@@]4(CCC(=O)O4)[C@@]3(C)CC[C@H]12 (stereo not given in full)		inactive
CC(C)N1[N]C(=C2C=c3cc(O)ccc3=N2)c2c(N)ncnc21		1.18 µM (active)
COc1cc2c(cc1OC)[C@@H]1C(=O)c3ccc4c(c3O[C@@H]1CO2)C=CC(C)(C)O4		7.43 µM (active)
CN(CC(=O)N(Cc1ccc(C2CCCCC2)cc1)c1ccc(C(=O)O)c(O)c1)S(=O)(=O)c1c(F)c(F)c(F)c(F)c1F		6.62 µM (active)
CCN(C(=O)c1c(O)c2c(Cl)cccc2n(C)c1=O)c1ccccc1		inactive
N#CNC(=NCCCCCCOc1ccc(Cl)cc1)Nc1ccncc1		0.001 µM (active)
COC[C@H](NC(=O)c1cnc(C)s1)C(=O)N[C@@H](COC)C(=O)N[C@@H](Cc1ccccc1)C(=O)[C@@]1(C)CO1		0.187 µM (active)
C=CC[C@@H]1C=C(C)C[C@H](C)C[C@H](OC)[C@H]2O[C@@](O)(C(=O)C(=O)N3CCCC[C@H]3C(=O)O[C@H](C(C)=C[C@@H]3CC[C@H](O)[C@H](OC)C3)[C@@H](C)[C@@H](O)CC1=O)[C@@H](C)C[C@@H]2OC		0.935 µM (active)
CN[C@@H]1C[C@H]2O[C@@](C)([C@H]1OC)n1c3ccccc3c3c4c(c5c6ccccc6n2c5c31)C(=O)N[C@H]4O		0.148 µM (active)
CC(C)C[C@H](NC(=O)CNC(=O)c1cc(Cl)ccc1Cl)B1OC(=O)CC(CC(=O)O)(C(=O)O)O1 (stereo not given in full)		0.0469 µM (active)
Cn1c(Nc2ccc(C(F)(F)F)cc2)nc2cc(Oc3ccnc(-c4ncc(C(F)(F)F)[nH]4)c3)ccc21		1.87 µM (active)
CCCCCCCCc1ccc(CCC(N)(CO)CO)cc1		3.72 µM (active)
C[C@H]1COc2c(N3CCN(C)CC3)c(F)cc3c(=O)c(C(=O)O)cn1c23		inactive
CC1=C(C(=O)Nc2cc3cn[nH]c3cc2F)C(c2ccc(Cl)cc2F)N=C(c2ccnc(Cl)c2)N1 (stereo not given)		6.62 µM (active)

Structure (SMILES)	viability (% of control)	Potency
CCn1c(=O)c2c(nc(C=Cc3ccc(OC)c(OC)c3)n2C)n(CC)c1=O		inactive
CN(C)CCN1C(=O)c2cccc3cc(N)cc(c23)C1=O		16.6 µM (active)
C[C@@H](Cc1cc2c(c(C(N)=O)c1)N(CCCO)CC2)NCCOc1ccccc1OCC(F)(F)F		inactive
O=c1c(O)c(-c2ccc(O)c(O)c2)oc2cc(O)ccc12		9.35 µM (active)
Cn1cc(C=CC(=O)c2cccc(F)c2)cc1C=CC(=O)NO		18.7 µM (active)
COc1cc(OC)c(NC(=O)Nc2cc(C)on2)cc1Cl		inactive
CCOC(=O)[C@@H](N)Cc1ccc(-c2cc(O[C@H](c3ccc(Cl)cc3-n3ccc(C)n3)C(F)(F)F)nc(N)n2)cc1		18.7 µM (active)
CS[C@H]1SC[C@@H]2C(=O)N(C)[C@H](C(C)C)C(=O)OC[C@H](NC(=O)c3cnc4ccccc4n3)C(=O)N[C@H](C)C(=O)N(C)[C@@H]1C(=O)N(C)[C@H](C(C)C)C(=O)OC[C@H](NC(=O)c1cnc3ccccc3n1)C(=O)N[C@H](C)C(=O)N2C		0.001 µM (active)
C=C(C)[C@@H]1CC[C@]2(C)CC[C@]3(C)[C@H](CC[C@@H]4[C@@]5(C)CC[C@H](O)C(C)(C)[C@H]5CC[C@]43C)[C@@H]12		inactive
CC(C)[C@H](CO)Nc1nc(Nc2cccc(Cl)c2)c2ncn(C(C)C)c2n1		16.6 µM (active)
COc1ccc([C@@H]2CNC(=O)C2)cc1OC1CCCC1		1.48 µM (active)
Nc1nc(=O)n([C@H]2CSC(CO)O2)cc1F (stereo not given in full)		inactive
CC(C=CC(=O)NO)=C[C@@H](C)C(=O)c1ccc(N(C)C)cc1		0.469 µM (active)
Nc1cccc2c1C(=O)N(C1CCC(=O)NC1=O)C2=O (stereo not given)		inactive
O=C(CN1C(=O)C2(CCCC2)NC[C@H]1c1cc(F)cc(F)c1)Nc1ccc2c(c1)C[C@@]1(C2)C(=O)Nc2ncccc21		inactive
CC(=O)OCC(=O)[C@@]1(O)CC[C@H]2[C@@H]3CCC4=CC(=O)CC[C@]4(C)[C@@H]3C(=O)C[C@@]21C		inactive
CC1(C)CC(O)CC(C)(C)N1[O]		inactive
CN1CCc2c(c3ccccc3n2Cc2ccc(C(=O)NO)cc2)C1		16.6 µM (active)
C[C@@H](NCc1cc2ccccc2[nH]1)c1cccc2ccccc12		inactive
COc1cc(C)c(Sc2cnc(NC(=O)c3ccc(CNC(C)C(C)(C)C)cc3)s2)cc1C(=O)N1CCN(C(C)=O)CC1 (stereo not given)		18.7 µM (active)
